PubChem BioAssay (NCATS)
Records with an inconclusive call do not appear. Where a call stands in place of a potency, no number is given. Active and inactive are the calls of the source. Calls follow the shape of the dose curve; as a rule, active = well fitted curve in the direction sought with a large enough effect; inconclusive = small, poorly fitted or top-dose-only effect, or another doubt; inactive = no such curve, though single readings can be large; an effect the other way counts as inactive or inconclusive.

Columns and labels:
[1] = UWB1.289 Cancer Cell Toxicity qHTS against the NCATS CANVASS Library (AID 1347347); also: nearly all actives have a fitted effect of over 60% in size; also: potency is read from the fitted curve at half-maximal effect
Outline: (§1)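 Following a 4 h pre-incubation of 1000 seeded cells, compounds were pinned in an 11-pnt dilution series and left for 72 h; viability then came from CellTiter-Glo.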

[2] = OV-SAHO Cancer Cell Toxicity qHTS against the NCATS CANVASS Library (AID 1347348); also: nearly all actives have a fitted effect of over 55% in size; also: potency is read from the fitted curve at half-maximal effect
Outline: as §1

[3] = SW1088 Cancer Cell Toxicity qHTS against the NCATS CANVASS Library (AID 1347350); also: nearly all actives have a fitted effect of over 75% in size; also: potency is read from the fitted curve at half-maximal effect
Outline: as §1

[4] = A2780 Cisplatin Sensitive Ovarian Cancer Cell Toxicity qHTS against the NCATS CANVASS Library (AID 1347353); also: nearly all actives have a fitted effect of over 60% in size; also: potency is read from the fitted curve at half-maximal effect
Outline: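 Quantitative HTS format: eleven compound concentrations applied to pre-seeded cells, 72 h incubation at 37 °C, then ATP detection by luminescence.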

[5] = G06 Cancer Cell Toxicity qHTS against the NCATS CANVASS Library (AID 1347368); also: nearly all actives have a fitted effect of over 60% in size; also: potency is read from the fitted curve at half-maximal effect
Outline: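 Quantitative HTS in G06 cells (dog glioma): 72 hr treatment, 11 concentrations, then ATP-based luminescent viability readout; bortezomib 0.1 nM–4.6 uM final as reference.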

[6] = qHTS for Hypoxia signaling pathway (HIF-1) antagonists against the NCATS CANVASS Library (AID 1347374); also: nearly all actives have a fitted effect of over 60% in size; also: potency is read from the fitted curve at half-maximal effect
Outline: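 Beta-lactamase reporter under HRE control in ME-180 cells; CoCl2 stimulus (60 uM solution as added), compounds 11-pt qHTS, 17 h 37C. CCF4 dye 2 h RT, 460/530 nm emission. CellTiter-Glo viability in same wells.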

[7] = DH5-alpha competent E. coli microbial cell viability qHTS against the NCATS CANVASS Library (AID 1347377); settings: outcome: dose series up to 46.1 µM unless noted
Outline: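 Overnight incubation at 37C, 5% CO2 of E. coli DH5-alpha (diluted to 0.2 OD) with compounds precedes BacTiter-Glo addition. Luminescence, acquired after 20 min at room temperature, reflects viable-cell ATP.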

[8] = qHTS for H2AX Agonists against the NCATS CANVASS Library (AID 1347378);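 also: phospho-H2AX S139 level in CHO-K1 lysates by TR-FRET emission ratio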; also: potency is read from the fitted curve at half-maximal effect
Outline: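 Following overnight seeding, CHO-K1 cells are incubated with a concentration series of compound for 3 hr at 37C (final DMSO 0.76%). Cells are then lysed, detection antibodies added, and emission ratio 665/620 nm recorded after 24 hr at room temperature.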

[9] = qHTS assay for small molecule disruptors of mitochondrial membrane potential screened against the NCATS CANVASS Library (AID 1347389); also: nearly all actives have a fitted effect of over 60% in size; also: potency is read from the fitted curve at half-maximal effect
Outline: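 Cells (HepG2) seeded the day before received compound or DMSO for 1 hr, then Mito-MPS dye for 30 min at 37C; emission at 590 nm over 535 nm gave the polarization signal.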

[10] = Secretion counterscreen for inhibitors of the SERCaMP assay screened against the NCATS CANVASS Library (AID 1347390);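 also: light from luciferase secreted into medium read as a measure of general secretion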; also: potency is read from the fitted curve at half-maximal effect
Outline: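 Counterscreen identifying compounds that disrupt secretion, using SH-SY5Y cells with a constitutively secreted Gaussia luciferase reporter. A 20 h compound exposure (top 77 uM) precedes luminescent detection with coelenterazine.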

[11] = qHTS for activators of Nrf2/ARE signaling pathway screened against the NCATS CANVASS Library (AID 1347391); also: nearly all actives have a fitted effect of over 60% in size; also: potency is read from the fitted curve at half-maximal effect
Outline: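 Activation of Nrf2/ARE was scored in ARE-bla HepG2 cells after 16 h compound exposure using CCF4 beta-lactamase fluorescence ratio readings.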

[12] = Redox Reaction Profiling qHTS: Assay Interference Panel against the NCATS CANVASS Library (AID 1347401); also: potency is read from the fitted curve at half-maximal effect
Outline: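 Redox-cycling liability assessed as DTT-driven conversion of resazurin (5 uM, with 200 uM DTT, HEPES pH 7.3) to fluorescent resorufin. Fluorescence at 525/598 nm measured initially and after 15 min dark incubation.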

[13] = UWB1.289-WTBRCA1 Cancer Cell Toxicity qHTS against the NCATS CANVASS Library (AID 1347354); also: potency is read from the fitted curve at half-maximal effect
Outline: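 Using an ATP-based luminescent reagent after three days of treatment, toxicity is scored across an eleven-concentration range in wells holding 1000 cells each.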

[14] = HPAF-II 12hr Apoptosis Induction qHTS against the NCATS CANVASS Library (AID 1347358)
Outline: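 Twelve-hour compound exposure of HPAF-II cells in DMEM with 10% FBS, then luminescent Caspase-Glo 3/7 detection after 15 min at room temperature; doxorubicin control.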

[15] = HPAF-II 18hr Apoptosis Induction qHTS against the NCATS CANVASS Library (AID 1347360)
Outline: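 Apoptosis was scored as caspase-3/7 activity in HPAF-II pancreatic cancer cells treated 18 hours with an 11-point concentration series.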

[16] = qHTS for inhibitors of ER calcium dysfunction: SERCaMP assay screened against the NCATS CANVASS Library (AID 1347393); also: nearly all actives have a fitted effect of over 40% in size; also: potency is read from the fitted curve at half-maximal effect
Outline: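 Thapsigargin-induced ER calcium depletion drives GLuc-SERCaMP secretion from SH-SY5Y cells; compounds given 16 h beforehand were scored by lowered coelenterazine luminescence after 4 h challenge.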

[17] = qHTS for Hypoxia signaling pathway (HIF-1) agonists against the NCATS CANVASS Library (AID 1347375); also: potency is read from the fitted curve at half-maximal effect
Outline: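 An HRE-beta-lactamase ME-180 line is exposed for 17 h to an 11-point compound series, then read by CCF4-AM FRET. Cytotoxicity is measured in parallel in the same wells with CellTiter-Glo, and autofluorescence is checked separately.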

[18] = qHTS for Activators of p53 Stress Response Pathway screened against the NCATS CANVASS Library (AID 1347388)
Outline: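 Beta-lactamase reporter driven by p53 response elements in HCT-116 cells, read as the 460 nm/530 nm emission ratio after CCF4 loading, following 16 h of exposure to an 11-point series. Cell viability was measured in the same wells by CellTiter-Glo luminescence.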

[19] = qHTS for inhibitors of Wild type Zika virus screened against the NCATS CANVASS Library (AID 1347396);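 also: ATP luminescence of surviving cells so rescue from viral cell killing; series mostly up to about 46 µM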
Outline: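 Using ATP-based luminescence (CellTiter Glo), this screen scores rescue of Vero 766 cells from wild-type Zika killing at 72 h post-infection. Compounds are tested in a concentration series.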

| SMILES | Potency [1] | Potency [2] | Potency [3] | Potency [4] | Potency [5] | Potency [6] | outcome [7] | Potency [8] | Potency [9] | Potency [10] | Potency [11] | Potency [12] | Potency [13] | Potency [14] | Potency [15] | Potency [16] | Potency [17] | Potency [18] | Potency [19] |
| --- | --- | --- | --- | --- | --- | --- | --- | --- | --- | --- | --- | --- | --- | --- | --- | --- | --- | --- | --- |
| C/C=C/C(=O)[C@@H](C)C1=CC(=O)C2=C(O[C@@]34CC[C@H](O)C(C)(C)[C@@H]3CC[C@H](C)[C@@]4(C)C2)C1=O | 21.1 µM (active) | 6.66 µM (active) | 7.49 µM (active) | 1.66 µM (active) | 3.32 µM (active) | 2.11 µM (active) | inactive | 15.4 µM (active) | 16.6 µM (active) | 17.2 µM (active) | 1.86 µM (active) | inactive |  |  |  |  |  |  |  |
| CCC[C@@H](C)/C=C(\C)[C@H](O)[C@H](C)/C=C/CC[C@@H](O)[C@H](C)[C@H](O)[C@H](C)[C@H](O)[C@H](C)[C@H]1O[C@H]([C@H](C)C(=O)O)CC[C@@H]1C | 6.66 µM (active) | 3.34 µM (active) | 2.11 µM (active) |  |  | 2.98 µM (active) |  |  | 20.9 µM (active) | 38.4 µM (active) |  | inactive | 13.3 µM (active) | inactive | inactive | inactive |  |  |  |
| C[C@@H]1C(=O)[C@]23CC[C@H]1C[C@]21O[C@H]2C(C)(C)C=CC(=O)[C@]23COC1=O | inactive |  | inactive | inactive | inactive | inactive | inactive | inactive | inactive | inactive | inactive | inactive | inactive |  |  | inactive | inactive | inactive | inactive |
| CC1=CC2=C[C@H](C)C[C@@]23OC(=C(C)C3=O)CC(C)(C)/C=C/C1=O |  | 2.11 µM (active) | 5.95 µM (active) | 0.209 µM (active) | 0.833 µM (active) | 0.265 µM (active) | inactive |  | 5.24 µM (active) | 1.93 µM (active) | 0.0741 µM (active) | inactive | 11.8 µM (active) |  | inactive | inactive | 5.29 µM (active) | inactive |  |
| C[C@@H]1O[C@@H](Oc2c(-c3ccc(O)cc3)oc3cc(O)cc(O)c3c2=O)[C@H](O)[C@H](O)[C@H]1O | inactive | inactive | inactive | inactive | inactive |  | inactive | inactive | inactive | inactive | inactive | inactive | inactive | inactive |  | inactive |  |  | inactive |
| CN1C(=O)C2C(N=CN2C)N(C)C1=O (stereo unspecified) | inactive | inactive | inactive | inactive | inactive | inactive | inactive | inactive | inactive | inactive | inactive | inactive | inactive |  | inactive | inactive | inactive | inactive | inactive |
| CC12C[C@]3(O)O[C@@H](O1)[C@]1(COC(=O)c4ccccc4)[C@@H]3CC21OC1OC(CO)C(O)C(O)C1O (stereo partly specified) |  | inactive | inactive | inactive |  | inactive | inactive |  | inactive |  | inactive | inactive | inactive |  | inactive |  | inactive | inactive | inactive |
| O=C1CC(c2cc(O)cc(O)c2)Oc2cc(O)ccc21 (stereo unspecified) |  | inactive | inactive | 3.72 µM (active) |  | inactive | inactive |  | 7.41 µM (active) |  |  | inactive | inactive | inactive | inactive | 8.6 µM (active) | inactive | inactive | inactive |
| Cc1cc(O)cc2oc(C[C@H](C)O)cc(=O)c12 | inactive | inactive | inactive | inactive |  | inactive | inactive | inactive | inactive | inactive | inactive | inactive | inactive |  |  | inactive | inactive | inactive | inactive |
| C=C1/C=C\C(CCC)=C\c2csc(n2)C(C)NC(=O)C[C@@]2(CC(=O)O)CCC(=C)[C@H](C1)S2 (stereo partly specified) | inactive | inactive | inactive | inactive | inactive | inactive | inactive | inactive | inactive | inactive |  | inactive | inactive | inactive |  | inactive | inactive | inactive | inactive |
| C[C@@H]1O[C@@H](O[C@@H]2[C@@H](O)[C@H](O[C@@H]3[C@@H](O)[C@@H](O)C(O[C@H]4[C@H](OC(=O)[C@]56CCC(C)(C)C[C@H]5C5=CCC7[C@@]8(C)C[C@H](O)[C@H](O[C@@H]9C[C@H](CO)[C@@H](O)[C@H](O)[C@H]9O)[C@@](C)(CO)C8[C@H](O)C[C@@]7(C)[C@]5(C)CC6)OC[C@H](O)[C@@H]4O)O[C@H]3C)OC[C@H]2O)[C@H](O)[C@H](O)[C@H]1O (stereo partly specified) |  | inactive | inactive | inactive |  | inactive | inactive |  | inactive | inactive | inactive | inactive | inactive | inactive |  | inactive | inactive | inactive | inactive |
| C/C1=C/[C@@H](C)[C@H](O)C/C=C/CC/C=C/C(=O)O[C@@H]1[C@H](C)C(=O)/C=C/CC1CC(=O)NC(=O)C1 |  | 8.38 µM (active) | 21.1 µM (active) | 3.72 µM (active) | 14.8 µM (active) | 7.47 µM (active) | inactive | inactive |  |  | 2.34 µM (active) | 24.1 µM (active) |  | inactive | inactive | 4.31 µM (active) | inactive |  | inactive |
